Experimental data: PubChem BioAssay (NCI)
Where “and” joins values, the source holds several entries; their conditions need not be identical. Equal entries are not always repeated. About 83,000 compounds went through this panel and 20% of them were active in at least one assay; those are over-represented in the sample as a whole.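 A percent growth of 40 corresponds to 60% growth inhibition; 0 means no net growth; -100 means all cells died. Active threshold: below 10.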 Calls of active or inactive are those of the source.

Test system: MCF7 breast
Test: NCI-60 one-dose screen, 48 h (100 = growth as untreated, 0 = no growth, -100 = all killed)
Details: 10 µM
Protocol: Growth inhibition of the MCF7 human tumor cell line is measured as a screen for anti-cancer activity. Cells are grown in 96 well plates and exposed to the test compound for 48 hours. Compounds are tested at a single concentration, which is 10^-5 M for most compounds. The reported endpoint is percent growth (GI% or GIPRCNT), where numbers from 0 - 100% represent growth inhibition, and numbers from -100% - 0 represent cell death. For example, a value of 40 represents 60% growth inhibition. A value of 0 means no net growth occurred over the course of the experiment. A value of -40 indicates 40% of cells at the beginning of the experiment died by the end of the experiment. A value of -100 means all cells are dead at the end of the experiment.
NCI-60 Human Tumor Cell Lines Screen was performed using the standard one-dose NCI protocol, which is described in more detail at https://dtp.cancer.gov/discovery_development/nci-60/default.htm.
Compounds with GIPRCNT values below 10 were considered active. Activity score was based on GIPRCNT using the following formula: […]
Score is 0 for GIPRCNT values of 100 or above, 50 for GIPRCNT values of 0, and 100 for GIPRCNT values of -100.

**Q.** Which growth does the source give for `C#CCOC(=O)C(N)CS` (stereo not given) here?
**A.** Its growth is 93% (inactive).

**Q.** For `Nc1nc(=S)c2[nH]cnc2[nH]1`, which growth is on record?
**A.** The growth was 8.17% (active) and -0.975% (active).

**Q.** `N#CC(=S)Nc1ccc(Cl)c(Cl)c1` was tested. Which growth did it give?
**A.** The growth was 5.23% (active).

Same assay, conditions: 10 µM unless noted

**Q.** With `O=c1[nH]c(=O)n(C2OC(CO)C(O)C2O)cc1I` (stereo not given) as the compound, how does the growth read?
**A.** Its growth is 89% (inactive) and 107% (inactive).

**Q.** With `C(#CCN1CCOCC1)CCCN1CCOCC1` as the compound, how does the growth read?
**A.** The growth was 91.9% (inactive) and 99.5% (inactive).

**Q.** How did the growth turn out when `Clc1ccc2sc(-c3ccccc3)nc2c1` was run?
**A.** The growth was 61.2% (inactive).

**Q.** Which growth does the source give for `CCn1c2ccc(N(C)C)cc2c2cc(N(C)C)ccc21` here?
**A.** The growth was 86.4% (inactive).

**Q.** `COCCCNC1=C(C#N)C(=O)NC(c2cccs2)S1` (stereo not given) was tested. Which growth did it give?
**A.** Its growth is 89.6% (inactive).

**Q.** For `OC1CCCN(Cc2ccccc2)C1` (stereo not given), which growth is on record?
**A.** The growth was 102% (inactive).

**Q.** How did the growth turn out when `CCOC(=O)c1ccc(N2C(=O)C(Cl)(c3ccccc3)C2c2ccco2)cc1` (stereo not given) was run?
**A.** Its growth is 62.4% (inactive).

**Q.** `c1ccc2c[n+](Cc3ccc4ccccc4n3)ccc2c1` was tested. Which growth did it give?
**A.** Its growth is 72.2% (inactive).

**Q.** `Cc1cc(O)c(C(C)C)cc1N=O` was tested. Which growth did it give?
**A.** Its growth is 90.8% (inactive) and 94.9% (inactive).

**Q.** For `CC(C)(C)C1=CC(=O)C(C(C)(C)C)=CC1=O`, which growth is on record?
**A.** The growth was 86.5% (inactive) and 97.2% (inactive).

**Q.** For `CCc1ccccc1-n1[nH]c(C)c(C=N)c1=O`, which growth is on record?
**A.** Its growth is 94.1% (inactive).

**Q.** For `CN(C)CC(CN(C)C)C(O)c1ccccc1` (stereo not given), which growth is on record?
**A.** The growth was 98.5% (inactive).

**Q.** Which growth does the source give for `CCN(CC)CCNC(=O)c1ccc(NCN2C(=O)NC(c3ccccc3)(c3ccccc3)C2=O)cc1` here?
**A.** Its growth is 98.4% (inactive) and 94.6% (inactive).

**Q.** How did the growth turn out when `CC1=CC(=O)c2cccc(NC3=NCCO3)c21` was run?
**A.** The growth was 98.6% (inactive).

**Q.** Which growth does the source give for `COc1ccc([N+](=O)[O-])cc1OC` here?
**A.** The growth was 87.5% (inactive) and 96.7% (inactive).

**Q.** Which growth does the source give for `N=C(N=C(N)N)N1CCOCC1` here?
**A.** The growth was 92.9% (inactive) and 91.5% (inactive).

**Q.** Which growth does the source give for `COc1ccc(/C=N/Nc2nc3ccccc3s2)cc1` here?
**A.** The growth was 61.1% (inactive).

**Q.** `CCCCCCCCCCCCCCCCC(=O)O` was tested. Which growth did it give?
**A.** The growth was 93.9% (inactive).

**Q.** How did the growth turn out when `O=C(NC(=O)c1ccc(F)c(Cl)c1)NC1CC1` was run?
**A.** Its growth is 100% (inactive) and 89.6% (inactive).

**Q.** Which growth does the source give for `COc1ccc(CCN=Cc2ccc(Cl)cc2)cc1OC` here?
**A.** The growth was 96.1% (inactive).

**Q.** With `O=C1C=CC(=O)N1Cc1ccco1` as the compound, how does the growth read?
**A.** The growth was 62% (inactive).

**Q.** Which growth does the source give for `CCOC(=O)C1=C(C)NC(C)=C(C(=O)OCC)C1` here?
**A.** The growth was 102% (inactive) and 115% (inactive).

**Q.** Which growth does the source give for `Cc1ccc([N+](=O)[O-])cc1Br` here?
**A.** Its growth is 97.6% (inactive).

**Q.** For `O=S(=O)(O)c1ccc2cc(O)ccc2c1`, which growth is on record?
**A.** Its growth is 99.8% (inactive).

**Q.** How did the growth turn out when `O=C1Cc2ccccc2C(=O)N1` was run?
**A.** Its growth is 56.8% (inactive).

**Q.** How did the growth turn out when `CC1(CO)CCCC1NCCNC1CCCC1(C)CO` (stereo not given) was run?
**A.** The growth was 94% (inactive) and 95.3% (inactive).

**Q.** For `NNc1ncnc2cccc(Cl)c12`, which growth is on record?
**A.** Its growth is 96.6% (inactive).

**Q.** With `CN(C)c1ccc(C(=N)c2ccc(N(C)C)cc2)cc1` as the compound, how does the growth read?
**A.** Its growth is 10.1% (inactive) and 2.28% (active).

**Q.** With `N=C(N)N1CCc2ccccc2C1` as the compound, how does the growth read?
**A.** The growth was 106% (inactive) and 104% (inactive).

**Q.** Which growth does the source give for `CC(C)(C)OC(=O)c1ccc(NCc2cc(O)ccc2O)cc1` here?
**A.** Its growth is 29.5% (inactive).

**Q.** Which growth does the source give for `O=C(O)/C=C/C=C/c1ccccc1` here?
**A.** Its growth is 92.9% (inactive) and 94.4% (inactive).

**Q.** Which growth does the source give for `Cc1c(O)nc(N)[nH]c1=O` here?
**A.** The growth was 99% (inactive).

**Q.** For `COC1C(OC(N)=O)C(O)C(Oc2ccc3c(O)c(NC(=O)c4ccc(O)c(CC=C(C)C)c4)c(=O)oc3c2C)OC1(C)C` (stereo not given), which growth is on record?
**A.** The growth was 96.8% (inactive) and 93.4% (inactive).

**Q.** `Nc1nc(N)c2cc(S(=O)(=O)c3ccccc3)ccc2n1` was tested. Which growth did it give?
**A.** The growth was 40.2% (inactive) and 29.5% (inactive).

Same assay, conditions: 100 µM

**Q.** With `C#CCOC(=O)C(N)CS` (stereo not given) as the compound, how does the growth read?
**A.** Its growth is 90.4% (inactive) and 76.4% (inactive).

**Q.** How did the growth turn out when `N#CC(=S)Nc1ccc(Cl)c(Cl)c1` was run?
**A.** Its growth is -23.4% (active) and -100% (active).

Same assay, conditions: 250 µM

**Q.** How did the growth turn out when `Nc1nc(=S)c2[nH]cnc2[nH]1` was run?
**A.** The growth was -5.31% (active) and -50.8% (active).
